ELG1 genotoxic: genotoxicity induction in ELG1-luciferase HEK293T cells. actives 1.3% (n = 330,000). AID 504466. HEK293T ELG1-luciferase reporter, luminescence, 16 h. Potency, µM (highest dose often 46 µM), inactives show at the top dose activity change, positive = activation, most hits filed as activators; further: % of control where 0% means no effect; nearly all actives have a fitted effect of over 60% in size
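Genotoxic stress is detected as increased luminescence from luciferase-tagged ELG1 in HEK293T cells, measured with ONE-Glo after a 16 hr treatment at 37 °C.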
Rab9 prom act: Rab9 promoter activation; actives 2.8% (n = 320,000); Potency, µM (series often up to 9.22 µM), for inactives: at the top dose activation, negative = inhibition, usual class: activators; Huh7 Rab9 promoter-luciferase reporter, luminescence, 24 h; further: % of control where 0% means no effect; nearly all actives have a fitted effect of over 60% in size
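Cells were plated at 1500 per well in reduced-serum medium with 10% FBS and left 2 h. Compound in DMSO was then added for 24 h at 37 °C. Reporter signal was read by luminescence after 10 min with luciferase detection reagent.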
NPC1 promoter act: NPC1 promoter activation; AID 485313; actives 2.4% (n = 320,000); Potency, µM (series often up to 9.22 µM), without a hit: top-dose activation, actives largely listed as activators; Huh7 NPC1 promoter luciferase reporter, 24 h; further: % of control where 0% means no effect; nearly all actives have a fitted effect of over 60% in size
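Luminescence from an NPC1 promoter-driven luciferase reporter in stably transfected Huh7 cells was measured after 24 h compound treatment at 37 °C, followed by 10 min ambient incubation with luciferase detection reagent.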
SMN2 splice up: enhancers of SMN2 splice variant expression. HEK293 SMN2-luciferase splicing reporter, luminescence, 30-36 h. Potency, µM (series often up to 46.1 µM), inactives show at the highest dose activity change, positive = activation, usual class: activators. actives 2.8% (n = 210,000). AID 1458; further: % of control where 0% means no effect; nearly all actives have a fitted effect of over 55% in size
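HEK293 cells carry an SMN2 […]–luciferase reporter in which exon 7 inclusion puts luciferase in frame. Cells were plated 10-12 h before compound addition, then incubated 30-36 h at 37C. ONE-Glo luminescence was read; sodium butyrate at 4.5 mM final served as control.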
FLuc counter: inhibits or activates purified firefly luciferase, miR-21 counter-screen; P08659; purified FLuc, Km substrates, luminescence inhibition; Potency, µM (series often up to 57.5 µM), inactives show top-dose activity change, negative = inhibition, most hits filed as inhibitors; actives 6.9% (n = 360,000); AID 588342;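 further: plate controls were vehicle for no effect and reference inhibitor for full effect; nearly all actives have a fitted effect of over 55% in size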
Target sequence (P08659 whole entry, looked up): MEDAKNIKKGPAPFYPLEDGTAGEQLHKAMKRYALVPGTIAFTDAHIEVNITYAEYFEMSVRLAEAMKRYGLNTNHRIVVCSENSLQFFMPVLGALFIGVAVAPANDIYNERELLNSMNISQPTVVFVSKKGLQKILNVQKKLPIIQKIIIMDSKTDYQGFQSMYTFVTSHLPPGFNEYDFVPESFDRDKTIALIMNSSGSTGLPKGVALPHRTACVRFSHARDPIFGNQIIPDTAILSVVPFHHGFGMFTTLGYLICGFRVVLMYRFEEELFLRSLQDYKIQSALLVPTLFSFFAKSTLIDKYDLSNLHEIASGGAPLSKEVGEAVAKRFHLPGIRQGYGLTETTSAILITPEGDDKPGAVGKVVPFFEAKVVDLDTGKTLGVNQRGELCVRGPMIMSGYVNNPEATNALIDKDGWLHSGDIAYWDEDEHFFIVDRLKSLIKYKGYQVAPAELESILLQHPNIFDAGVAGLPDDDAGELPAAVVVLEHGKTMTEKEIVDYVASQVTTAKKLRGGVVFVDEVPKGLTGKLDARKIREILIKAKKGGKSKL
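Biochemical qHTS of compounds, final roughly 60 µM downward over six points, against 10 nM purified firefly luciferase using Km concentrations of substrates (10 uM D-luciferin, 10 uM ATP) in Tris acetate pH 7.5 buffer; luminescence output.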
KinaseGlo FLuc: counter-screen: inhibitors of Kinase-Glo firefly luciferase; Kinase-Glo luciferase, ATP luminescence, 8 min; Potency, µM (highest dose often 38.3 µM), without a hit: top-dose activity change, negative = inhibition, hits mostly inhibitors; actives 0.28% (n = 200,000); AID 1379; further: on the % scale 0 is the no-effect control and ±100 the full control effect; nearly all actives have a fitted effect of over 60% in size
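Recombinant Kinase-Glo luciferase, 10 uM ATP (linear range), luciferin; imidazole pH 7.2 / KCl / MgCl2 / Tween / BSA buffer; 8 min RT; luminescence.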
Active calls of the source: *; ? = inconclusive; . = not tested or not shown; [ ] = another dose, or the depositor's remark. Only some compounds are listed: those with a hit (about 7.3% of all), similar ones and a draw of the others. The call rests on the fitted dose curve; in most records, active means well fitted curve in the direction sought with a large enough effect; inconclusive means small, poorly fitted or top-dose-only effect, or another doubt; inactive means no such curve, though single readings can be large; an effect the other way counts as inactive or inconclusive. Potency means the concentration at half of the fitted maximal effect.

SMILES	ELG1 genotoxic	Rab9 prom act	NPC1 promoter act	SMN2 splice up	FLuc counter	KinaseGlo FLuc
Cc1cccc(/C=N/NC(=O)c2cc(Br)ccc2OCc2ccccc2)n1	-3%	1%	-5%	.	3%	.
O=C(Nc1ccc2c(c1)oc1ccccc12)C1CC1	?	2.5µM*	4µM*	?	5.4µM*	2%
COc1cc(/C=N/Nc2nncc3ccccc23)cc(OC)c1OC	?	?	1.6µM*	.	8.5µM*	.
N#Cc1cccc(NC(=O)N2CCCC3(CCN(C(=O)c4cc(C(F)(F)F)cc(C(F)(F)F)c4)CC3)C2)c1	.	.	.	-5%	.	-1%
COc1nc(-c2ccccc2)cc(-c2ccc(OC)c(OC)c2)n1	-12%	8%	5%	20%	?	0%
O=[N+]([O-])c1ccc(/C=C/c2ccc3cccc([N+](=O)[O-])c3n2)cc1	4%	10%	0%	-41%	-3%	2%
O=C1CC(c2nc3ccccc3n2CCCOc2ccccc2)CN1c1ccc(F)cc1 (configuration not stated)	.	.	.	-6%	-19%	.
CCN(CC)CCOC(=O)c1ccc(NC(=O)c2cc3c(s2)-c2ccccc2OC3)cc1	.	.	.	-1%	-11%	.
COc1ccc2c(c1)c1c(c(=O)n(Cc3ccccc3)c(=O)n1Cc1ccc(C)cc1)n2C	.	.	.	.	-5%	.
CCC(Oc1ccccc1)C(=O)Nc1ccc2oc(-c3ccc(OC)cc3)nc2c1 (configuration not stated)	.	.	.	.	-2%	.
COc1cc(OC)c(NC(=O)CSC2=Nc3ccccc3N=C(c3ccc(F)cc3)C2)cc1Cl	.	.	.	.	0%	.
COc1ccc(C)cc1NS(=O)(=O)c1ccc2c(c1)CCCN2C(C)=O	.	.	.	.	5%	.
CCOCC(=O)Nc1cccc(-c2nc3cccnc3s2)c1C	0%	1%	13%	.	17µM*	.
CC(C)CN1C(=O)c2ccc(NC(=O)c3ccco3)cc2C1=O	17%	?	?	.	19µM*	1%
O=C(NCc1ccco1)c1sc2ccccc2c1Cl	?	?	26%	?	21µM*	1%
CCc1ccc(OCC(=O)N/N=C\c2ccco2)c([N+](=O)[O-])c1	11%	6%	11%	3%	11µM*	-1%
COc1ccc(-c2nnn(CC(=O)N(Cc3ccco3)C(C(=O)NCC3CCCO3)c3ccco3)n2)cc1 (configuration not stated)	5%	-2%	-3%	-8%	2%	3%
O=C1C=C(Nc2ccc(O)cc2)C(=O)c2ccccc21	?	?	1%	.	5.4µM*	.
O=C(Cc1cccs1)Nc1ccc(F)cc1F	-3%	-5%	-3%	.	2%	.
CN(CC(=O)Nc1ccc2c(c1)CCC2)CC(=O)Nc1ccccc1Br	-4%	-2%	-6%	-20%	-10%	0%
S=C([S-])NCCNC(=S)[S-].[Zn+2]	.	.	.	-15%	.	.
Clc1ccc(-n2cc(COCc3ccccc3)nn2)cc1	?	0.89µM*	0.89µM*	13µM*	1.9µM*	-2%
COc1cc(CNCc2ccccn2)ccc1OCc1ccc(Cl)c(Cl)c1	10%	13%	11%	7%	17µM*	1%
CCOc1ccc(-c2cc(NC(=O)c3cccc(Cl)c3)c(C(=O)OC)s2)cc1	.	.	.	14%	0%	.
Cc1cc(-c2ccc(N=Nc3cc(S(=O)(=O)O)c4ccccc4c3N)c(C)c2)ccc1N=Nc1cc(S(=O)(=O)O)c2ccccc2c1N	.	.	.	-2%	.	.
c1c[nH]c(CN2CCOCC2)n1	.	.	.	-20%[9.22 µM]	.	-6%[7.66 µM]
CC(=O)Cc1nsc(NC(=O)c2ccccc2Cl)n1	9%	0%	-1%	17%	-10%	1%
O=C(Nc1ccccc1N1CCOCC1)c1cc2c(s1)CCCCC2	7%	?	27%	.	4.8µM*	3%
CCN(CC(=O)Nc1c(F)cccc1F)C(=O)/C=C/c1ccc(C)cc1	?	?	?	.	19µM*	.
COc1ccc(C(=O)CSc2nnc3ccccn23)cc1OC	?	18%	7%	-15%	1%	-2%
